The values that follow come from PubChem BioAssay (NCATS).

Inconclusive results are not listed. Entries that show only a call come without a potency. The source made the active and inactive calls. The call rests on the fitted dose curve; in most records, active means well fitted inhibition curve with a large enough effect; inconclusive means small, poorly fitted or top-dose-only effect, or effect the other way; inactive means flat fitted curve, though single readings scatter.

The nature of the test: qHTS for Inhibitors of Plasmodium falciparum (GB4) proliferation (AID 504315). Further: nearly all actives have a fitted effect of over 50% in size. As to conditions: P. falciparum GB4 in erythrocytes, SYBR Green DNA, 72 h; series mostly up to 6.7 µM. In outline:
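Parasite growth measured as SYBR Green DNA fluorescence (ex 485, em 535 nm) after overnight lysis following 72 h culture at 37 °C, 0.3% parasitemia, 2.5% hematocrit. Values normalized against DMSO and 0.29 uM artemisinin controls, with plate-stack correction.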
For the molecule `COC(=O)C12CC3(CCC4C5C(C(OCc6ccccc6)C41)C52)OCCO3` (centres undefined), the Potency result is “inactive”.

Consider `COc1ccc2c(c1)O[C@@H](c1cccc(C(F)(F)F)c1)[C@H](OC(=O)Nc1ccc(OC(F)F)cc1)C2=O`, for which the Potency entry was “inactive”.

As to `COC(=O)C1=C(C)C(=O)[C@]2(O)c3ccccc3N(C)[C@]12C`, the Potency entry is “inactive”.

As to `CCC12C=C(C=Cc3ccccc3)C(CC)(C1)C(c1ccccc1)CC2=O` (centres undefined), the Potency entry was “inactive”.

For `COC(=O)[C@@H]1[C@@H](c2ccccc2)NC(=O)N(Cc2ccccc2)[C@@H]1C`, the Potency result is “inactive”.

Consider `CC(C)=CCCC(C)=CCON=C1C[C@@H](O)[C@@H](O)[C@@H]2[C@H]3C(=O)N(Cc4ccc5c(c4)OCO5)C(=O)[C@@H]3CC[C@H]12`, for which the Potency result was “inactive”.

As for `COC(=O)N1C(c2ccccc2)=Cc2ccccc2C1CC(C)=O` (centres undefined), the Potency entry is “inactive”.

As for `CCCCS(=O)(=O)N1CCc2nc(-c3ccccc3)c3c(c2C1)CO[C@@H](C)C3`, the Potency entry is “inactive”.

With `FC(F)(F)c1ccc(-c2nc(-c3ccccc3)oc2Nc2ccc3ccccc3c2)cc1`, the Potency entry is “inactive”.

Take `COC[C@@H](O)[C@H]1OCc2ccccc2[C@H]1C=Cc1ccccc1`: the Potency result was “inactive”.

As to `C=CC[C@@]1(c2ccc(OC)cc2)Oc2ccccc2C2=NCCN=C21`, the Potency result was “inactive”.

In the case of `O=C(C=Cc1ccccc1)N1CCC[C@H]1CO`, the Potency result is “inactive”.

`CCN(CC)CC(O)CN1CCCCc2nc(C)c(C)cc21` (centres undefined): the Potency result was “inactive”.

For the molecule `CC1(C)O[C@H]2O[C@H]([C@H](O)CON=C3[C@H]4CCn5c(=O)n(-c6ccccc6)c(=O)n5[C@@H]4[C@H](O)[C@@H]4O[C@H]34)[C@H](O)[C@@H]2O1`, the Potency entry was “inactive”.

On to `CCCCC1=CC2=CC(=O)C(C)(OC(=O)c3cnc4ccccc4n3)C(=O)C2=CO1` (centres undefined), for which the Potency entry was “inactive”.

Regarding `COC(=O)CC=C[C@@H](C)[C@@H](C=NOC[C@@H](O)COCc1ccco1)NS(=O)(=O)c1ccc(C)cc1`, the Potency entry is “inactive”.

On to `COc1ccc2c(c1)C(=O)[C@@H](OC(=O)NCCc1ccc(OC)c(OC)c1)[C@H](c1ccc(OC)c(Br)c1)O2`, for which the Potency entry is “inactive”.

With `CC(CCN1CCc2nc(-c3ccccc3)c(-c3ccccc3)cc2C1)=NOC[C@@H](O)COCc1ccco1`, the Potency entry was “inactive”.

`CC=CC(=O)C[C@H]1CC[C@@H](C)[C@@H](CCO)O1`: the Potency entry is “inactive”.

Take `C=C(C(C)=O)C(O)c1ccccc1` (centres undefined): the Potency entry was “inactive”.

With `COC(=O)CCC(=O)OC1(C)C(=O)C=C2C=C(C3CC3)N(c3ccc(CO)cc3)C=C2C1=O` (centres undefined), the Potency result is “inactive”.

`CCC(=O)C[C@@H](NC(=O)OC)c1ccc(F)cc1`: the Potency entry is “inactive”.

Take `C[C@H]1Cc2c(COc3ccccc3)nc3c(c2CO1)CN(C(=O)C1CC1)CC3`: the Potency result was “inactive”.

Consider `C=CCC(Nc1ccc(OC)cc1)(C(=O)OCC)c1ccccc1` (centres undefined), for which the Potency entry was “inactive”.

Consider `CCCCCCCc1cc2ccccc2c2c(C(=O)OC)c(C(=O)OC)c(C(=O)OC)n12`, for which the Potency entry was “inactive”.

Consider `Cc1ccc2[nH]c3nc(CCCn4ccnc4-c4ccccc4)nnc3c2c1`, for which the Potency result was “inactive”.

Turning to `CCCCC[C@]12Cc3cc(OC)c(OC)cc3[C@H](O1)c1c(cc(C)n(-c3ccccc3)c1=O)O2`, the Potency result was “inactive”.

`CC(CCC(=O)OC[C@H]1O[C@H](C#Cc2ccccc2)C=C[C@H]1Oc1ccc(C)cc1)=NO[C@H](C)c1cn([C@H](CO)Cc2ccccc2)nn1`: the Potency entry was “inactive”.

In the case of `COC(=O)C1=C(C(=O)OC)[C@@H]2N(C)c3ccccc3[C@@]23CCC(=O)N(CCCOC(C)C)C3=N1`, the Potency result is “inactive”.

As for `COC(=O)[C@H](COC(C)(C)C)NC(=O)O[C@@H]1C(=O)c2ccc(OC)cc2O[C@H]1c1cccc(C(F)(F)F)c1`, the Potency result is “inactive”.

`COC1=C[C@H](C(=O)NC2CCN(Cc3ccccc3)CC2)[C@@]2(C)Cc3ccccc3[C@@H]2CC1=O`: the Potency entry was “inactive”.

Turning to `COCCN1C(=O)CC[C@@]23C1=NC(C(=O)OC)=C(C(=O)OC)[C@@H]2N(CC=C(C)C)c1ccccc13`, the Potency entry was “inactive”.

Consider `C#CC[C@@]1(C(=O)OC)C=C[C@@H](C)[C@H](c2ccccc2Br)N1C(=O)C(F)(F)F`, for which the Potency result is “inactive”.

With `COC(=O)C1(C(=O)OC)C[C@@H]2CON=C2[C@@H]1c1ccccc1`, the Potency entry is “inactive”.

As to `C[C@H](NC(=O)N1CCc2nc(-c3ccccc3)c3c(c2C1)CO[C@@H](C)C3)c1ccccc1`, the Potency result was “inactive”.

For the molecule `CC(C)CON=C1C[C@@H](O)[C@@H](O)[C@@H]2[C@H]3C(=O)N(Cc4ccc5c(c4)OCO5)C(=O)[C@@H]3CC[C@@H]12`, the Potency result is “inactive”.

For the molecule `COc1ccc2c(c1)CO[C@H]([C@H](O)CO)[C@H]2C=Cc1ccccc1`, the Potency result was “inactive”.

In the case of `COC(=O)C1=C(C(=O)OC)[C@@H]2N(CC=C(C)C)c3ccccc3[C@@]23CCC(=O)N(CCc2ccccn2)C3=N1`, the Potency entry was “inactive”.

As to `CC(CCN1CCCc2nc(C)c(C)cc21)=NOC[C@@H](O)[C@H]1O[C@@H]2OC(C)(C)O[C@H]2[C@@H]1O`, the Potency entry is “inactive”.
